Structures can show the parent of a compound that is named as a salt.
Legend:
Assay in all cases: phenotypically active (imaging signature differs from DMSO and reproducible) at any of 0.3-9 uM (binary (1 = active, 0 = inactive)); higher = active
Settings in all cases: treatment time: 24 h
A549-ACTB-RAB5A = tested on: A549-ACTB-RAB5A
Summary of the method: (§1)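 Live-cell features were measured per well and normalised to solvent control wells after fifteen gene-edited A549, HepG2 and WPMY1 reporter lines had been treated for 24 h at 0.3, 1, 3 or 9 µM in four wells each. A condition was deviating when ≥3 of 4 wells sat beyond the 95th percentile of control Euclidean distances. It was reproducible when the median replicate Pearson correlation exceeded the 95th percentile of non-replicates. Phenotypic activity demanded both.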

A549-CANX-COX4 = tested on: A549-CANX-COX4
Summary of the method: as §1

A549-GM130-SQSTM1 = tested on: A549-GM130-SQSTM1
Summary of the method: as §1

A549-TP53BP1-CLTA = tested on: A549-TP53BP1-CLTA
Summary of the method: as §1

A549-TUBA1B-RELA = tested on: A549-TUBA1B-RELA
Summary of the method: as §1

HepG2-ACTB-RAB5A = tested on: HepG2-ACTB-RAB5A
Summary of the method: as §1

HepG2-CANX-COX4 = tested on: HepG2-CANX-COX4
Summary of the method: as §1

HepG2-GM130-SQSTM1 = tested on: HepG2-GM130-SQSTM1
Summary of the method: as §1

HepG2-TP53BP1-CLTA = tested on: HepG2-TP53BP1-CLTA
Summary of the method: as §1

HepG2-TUBA1B-RELA = tested on: HepG2-TUBA1B-RELA
Summary of the method: as §1

WPMY1-ACTB-RAB5A = tested on: WPMY1-ACTB-RAB5A
Summary of the method: as §1

WPMY1-CANX-COX4 = tested on: WPMY1-CANX-COX4
Summary of the method: as §1

WPMY1-GM130-SQSTM1 = tested on: WPMY1-GM130-SQSTM1
Summary of the method: as §1

WPMY1-TP53BP1-CLTA = tested on: WPMY1-TP53BP1-CLTA
Summary of the method: as §1

WPMY1-TUBA1B-RELA = tested on: WPMY1-TUBA1B-RELA
Summary of the method: as §1

Measured: phenotypically active

Nc1ncnc2c1cnn2-c1ccccc1
inactive: A549-ACTB-RAB5A 0 | A549-CANX-COX4 0 | A549-GM130-SQSTM1 0 | A549-TP53BP1-CLTA 0 | A549-TUBA1B-RELA 0 | HepG2-ACTB-RAB5A 0 | HepG2-CANX-COX4 0 | HepG2-GM130-SQSTM1 0 | HepG2-TP53BP1-CLTA 0 | HepG2-TUBA1B-RELA 0 | WPMY1-ACTB-RAB5A 0 | WPMY1-CANX-COX4 0 | WPMY1-GM130-SQSTM1 0 | WPMY1-TP53BP1-CLTA 0 | WPMY1-TUBA1B-RELA 0

CC1Cc2ccccc2N1NC(=O)c1ccc(Cl)c(S(N)(=O)=O)c1 (stereo not given) [indapamide]
inactive: A549-ACTB-RAB5A 0 | A549-CANX-COX4 0 | A549-GM130-SQSTM1 0 | A549-TP53BP1-CLTA 0 | A549-TUBA1B-RELA 0 | HepG2-ACTB-RAB5A 0 | HepG2-CANX-COX4 0 | HepG2-GM130-SQSTM1 0 | HepG2-TP53BP1-CLTA 0 | HepG2-TUBA1B-RELA 0 | WPMY1-ACTB-RAB5A 0 | WPMY1-CANX-COX4 0 | WPMY1-GM130-SQSTM1 0 | WPMY1-TP53BP1-CLTA 0 | WPMY1-TUBA1B-RELA 0

Fc1ccc(-c2c3cccc(C(F)(F)F)c3nn2Cc2ccc(F)cc2Cl)cc1
inactive: A549-ACTB-RAB5A 0 | A549-CANX-COX4 0 | A549-GM130-SQSTM1 0 | A549-TP53BP1-CLTA 0 | A549-TUBA1B-RELA 0 | HepG2-ACTB-RAB5A 0 | HepG2-CANX-COX4 0 | HepG2-GM130-SQSTM1 0 | HepG2-TP53BP1-CLTA 0 | HepG2-TUBA1B-RELA 0 | WPMY1-ACTB-RAB5A 0 | WPMY1-CANX-COX4 0 | WPMY1-GM130-SQSTM1 0 | WPMY1-TP53BP1-CLTA 0 | WPMY1-TUBA1B-RELA 0

O=C(O)c1c(Sc2ccccc2)c2cc(Cl)ccc2n1Cc1ccc(Cl)cc1
inactive: A549-ACTB-RAB5A 0 | A549-CANX-COX4 0 | A549-GM130-SQSTM1 0 | A549-TP53BP1-CLTA 0 | A549-TUBA1B-RELA 0 | HepG2-ACTB-RAB5A 0 | HepG2-CANX-COX4 0 | HepG2-GM130-SQSTM1 0 | HepG2-TP53BP1-CLTA 0 | HepG2-TUBA1B-RELA 0 | WPMY1-ACTB-RAB5A 0 | WPMY1-CANX-COX4 0 | WPMY1-GM130-SQSTM1 0 | WPMY1-TP53BP1-CLTA 0 | WPMY1-TUBA1B-RELA 0

COC(=O)/C=C/c1cccc(N(Cc2ccc(-c3ccc(N(C)C)cc3)cc2)C(=O)C2CCCCC2)c1 [fexaramine]
inactive: A549-ACTB-RAB5A 0 | A549-CANX-COX4 0 | A549-GM130-SQSTM1 0 | A549-TP53BP1-CLTA 0 | A549-TUBA1B-RELA 0 | HepG2-ACTB-RAB5A 0 | HepG2-CANX-COX4 0 | HepG2-GM130-SQSTM1 0 | HepG2-TP53BP1-CLTA 0 | HepG2-TUBA1B-RELA 0 | WPMY1-ACTB-RAB5A 0 | WPMY1-CANX-COX4 0 | WPMY1-GM130-SQSTM1 0 | WPMY1-TP53BP1-CLTA 0 | WPMY1-TUBA1B-RELA 0

COc1ccc(CCN(C)CCCN2CCc3cc(OC)c(OC)cc3CC2=O)cc1OC [zatebradine]
inactive: A549-ACTB-RAB5A 0 | A549-CANX-COX4 0 | A549-GM130-SQSTM1 0 | A549-TP53BP1-CLTA 0 | A549-TUBA1B-RELA 0 | HepG2-ACTB-RAB5A 0 | HepG2-CANX-COX4 0 | HepG2-GM130-SQSTM1 0 | HepG2-TP53BP1-CLTA 0 | HepG2-TUBA1B-RELA 0 | WPMY1-ACTB-RAB5A 0 | WPMY1-CANX-COX4 0 | WPMY1-GM130-SQSTM1 0 | WPMY1-TP53BP1-CLTA 0 | WPMY1-TUBA1B-RELA 0

COC(=O)c1sccc1S(=O)(=O)Nc1ccc(Nc2ccccc2)cc1OC
inactive: A549-ACTB-RAB5A 0 | A549-CANX-COX4 0 | A549-GM130-SQSTM1 0 | A549-TP53BP1-CLTA 0 | A549-TUBA1B-RELA 0 | HepG2-ACTB-RAB5A 0 | HepG2-CANX-COX4 0 | HepG2-GM130-SQSTM1 0 | HepG2-TP53BP1-CLTA 0 | HepG2-TUBA1B-RELA 0 | WPMY1-ACTB-RAB5A 0 | WPMY1-CANX-COX4 0 | WPMY1-GM130-SQSTM1 0 | WPMY1-TP53BP1-CLTA 0 | WPMY1-TUBA1B-RELA 0

NS(=O)(=O)c1cc(Cl)c(Cl)c(S(N)(=O)=O)c1 [diclofenamide]
inactive: A549-ACTB-RAB5A 0 | A549-CANX-COX4 0 | A549-GM130-SQSTM1 0 | A549-TP53BP1-CLTA 0 | A549-TUBA1B-RELA 0 | HepG2-ACTB-RAB5A 0 | HepG2-CANX-COX4 0 | HepG2-GM130-SQSTM1 0 | HepG2-TP53BP1-CLTA 0 | HepG2-TUBA1B-RELA 0 | WPMY1-ACTB-RAB5A 0 | WPMY1-CANX-COX4 0 | WPMY1-GM130-SQSTM1 0 | WPMY1-TP53BP1-CLTA 0 | WPMY1-TUBA1B-RELA 0

OC[C@H]1NC[C@@H](O)[C@@H](O)[C@@H]1O [1-Deoxymannojirimycin hydrochloride]
inactive: A549-ACTB-RAB5A 0 | A549-CANX-COX4 0 | A549-GM130-SQSTM1 0 | A549-TP53BP1-CLTA 0 | A549-TUBA1B-RELA 0 | HepG2-ACTB-RAB5A 0 | HepG2-CANX-COX4 0 | HepG2-GM130-SQSTM1 0 | HepG2-TP53BP1-CLTA 0 | HepG2-TUBA1B-RELA 0 | WPMY1-ACTB-RAB5A 0 | WPMY1-CANX-COX4 0 | WPMY1-GM130-SQSTM1 0 | WPMY1-TP53BP1-CLTA 0 | WPMY1-TUBA1B-RELA 0

NC[C@H](O)c1ccc(O)c(O)c1 [norepinephrine]
inactive: A549-ACTB-RAB5A 0 | A549-CANX-COX4 0 | A549-GM130-SQSTM1 0 | A549-TP53BP1-CLTA 0 | A549-TUBA1B-RELA 0 | HepG2-ACTB-RAB5A 0 | HepG2-CANX-COX4 0 | HepG2-GM130-SQSTM1 0 | HepG2-TP53BP1-CLTA 0 | HepG2-TUBA1B-RELA 0 | WPMY1-ACTB-RAB5A 0 | WPMY1-CANX-COX4 0 | WPMY1-GM130-SQSTM1 0 | WPMY1-TP53BP1-CLTA 0 | WPMY1-TUBA1B-RELA 0

C#C[C@]1(OC(C)=O)CC[C@H]2[C@@H]3CCC4=CC(=NO)CC[C@@H]4[C@H]3CC[C@@]21CC [norgestimate]
inactive: A549-ACTB-RAB5A 0 | A549-CANX-COX4 0 | A549-GM130-SQSTM1 0 | A549-TP53BP1-CLTA 0 | A549-TUBA1B-RELA 0 | HepG2-ACTB-RAB5A 0 | HepG2-CANX-COX4 0 | HepG2-GM130-SQSTM1 0 | HepG2-TP53BP1-CLTA 0 | HepG2-TUBA1B-RELA 0 | WPMY1-ACTB-RAB5A 0 | WPMY1-CANX-COX4 0 | WPMY1-GM130-SQSTM1 0 | WPMY1-TP53BP1-CLTA 0 | WPMY1-TUBA1B-RELA 0
